Test results as given in PubChem BioAssay (EPA / NIEHS).
Calls of active or inactive are those of the source. Rule for the calls: active = hit-call score of the fitted dose curve at least 0.9, where 1 is the maximum; inconclusive = response in the unintended direction; inactive = score below 0.9.

experiment: CPHEA_Stoker_NIS_Cytotoxicity: Cytotoxicity Assessment for CPHEA's Radioactive Iodide Uptake (RAIU) Assay for Sodium/Iodide Symporter (NIS) Inhibition, Stoker and Laws Labs (AID 2283897);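 for AC50: active means loss of ATP signal versus DMSO meaning cytotoxicity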
Protocol: CPHEA_Stoker_NIS is a cell-based, single-readout assay that uses hNIS-HEK293T-EPA, a novel human kidney cell line expressing human NIS, with measurements taken at 2 hours after chemical dosing in a 96-well plate. This radioactive iodide uptake (RAIU) assay is used to identify inhibitors of NIS-mediated iodide uptake. A parallel cytoxicity assay (Cell Titer Glo, Promega) was also run in the same cell line.CPHEA_Stoker_NIS_Cytotoxicity is one of 2 assay components measured from the CPHEA_Stoker_NIS assay. It is designed to make measurements of atp content, a form of viability reporter, as detected with bioluminescence signals by Luciferase-coupled ATP quantitation technology.Data from the assay component CPHEA_Stoker_NIS_Cytotoxicity was analyzed at the endpoint, CPHEA_Stoker_NIS_Cytotoxicity, in the positive analysis fitting direction relative to DMSO as the negative control and baseline of activity. Using a type of viability reporter, measures of ATP content for loss-of-signal activity can be used to understand the viability. To generalize the intended target to other relatable targets, this assay endpoint is annotated to the cell cycle intended target family, where the subfamily is cytotoxicity.
hNIS-HEK293T-EPA cells were seeded with a MultiFlo FX dispenser (BioTek, Winooski, VT) into ScintiPlate-96 microplates (Perkin Elmer, Waltham, MA) at a density of 4.0x10^4 cells per well in 200uL growth media and incubated for 40 hours before experimentation. On day of the assay, carrier-free 125I (Perkin-Elmer, Waltham, MA; specific activity: 17.4Ci/mg) was diluted with Hanks' balanced salt solution (Sigma, St. Louis, MO) supplemented with 10mM HEPES (uptake buffer; pH 7.4) at 5uCi/mL (288pg 125I/mL uptake buffer; 2.30nM). The assay was initiated by washing cells twice with 200uL uptake buffer using a 96-well Tecan HydroSpeed plate washer (Tecan, Mannedorf, Switzerland). Uptake buffer (59.7uL) was then added back to each well. Chemical samples (350nL at 200X) were administered using the HDR tool as previously described to achieve a 1X chemical/0.5% final DMSO concentration with subsequent addition of 10uL of 125I dilution (final [125I]: 329pM; 2.88pg/well) for a final reaction volume of 70uL/well. Cells were incubated at room temperature for 2 hours and then washed twice with 200uL ice cold uptake buffer. All uptake buffer was aspirated from wells, plates were sealed, and read on a MicroBeta2 plate reader (Perkin Elmer, Waltham, MA) using a detection protocol to measure CPM corresponding to intracellular 125I concentration. Each chemical concentration (0.001, 0.01, 0.1, 1.0, 10, and 100uM) was assayed in triplicate with three independent biological replicate plates (3 sequential cell passages). Additionally, a concentration response of NaClO4 (0.001, 0.01, 0.1, 1.0, 10, and 100uM) served as a positive control inhibition curve on each RAIU assay plate. DMSO control wells were assayed on each plate as a measure of maximum iodide uptake for normalization and determination of intra- and inter-assay variation. (Toxicol In Vitro, 2017, 40:66-78).

| SMILES | outcome | AC50 |
| --- | --- | --- |
| O=C(O)C(=O)O | inactive | – |
| NCCN | inactive | – |
| O=C(CCCN1CCC(O)(c2ccc(Cl)cc2)CC1)c1ccc(F)cc1 | inactive | – |
| CC(C)c1c(C(=O)Nc2ccccc2)c(-c2ccccc2)c(-c2ccc(F)cc2)n1CC[C@@H](O)C[C@@H](O)CC(=O)O | inactive | – |
| NC(=NCCCCCCN=C(N)/N=C(\N)Nc1ccc(Cl)cc1)/N=C(\N)Nc1ccc(Cl)cc1 | – | 87 µM (active) |
| Cc1[nH]nc2c1N=C(c1ccccc1Cl)c1cc([N+](=O)[O-])ccc1N2 | inactive | – |
| CCCCC(CC)C(=O)O (stereo not drawn) | inactive | – |
| Cc1cc(C(C)(C)C)c(O)c(C(C)(C)C)c1 | inactive | – |
| CCCCCCCCCCCC | inactive | – |
| CCCCc1oc2ccccc2c1C(=O)c1cc(I)c(OCCN(CC)CC)c(I)c1 | inactive | – |
| O=C1OC2(c3ccccc31)c1cc(I)c(O)c(I)c1Oc1c2cc(I)c(O)c1I | inactive | – |
| CCCCCCc1ccc(N)cc1 | inactive | – |
| Cc1cc(Cc2cc(C)cc(C(C)(C)C)c2O)c(O)c(C(C)(C)C)c1 | inactive | – |
